A selection follows.
CYP2C19 inhib – inhibitors of human CYP2C19; 96,000 compounds, 21% hits; CYP2C19 Supersomes, luciferin-H EGE luminescence, 30 min; inhibition, % at 5 µM; AID 778;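 active = CYP2C19 inhibition above a set limit at 5 µM in the primary screen, cut at about 50% in these data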;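 note: plate controls were negative control wells for no effect and 2.5 mM tranylcypromine positive control for full effect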
Target sequence (P33261 whole entry, looked up): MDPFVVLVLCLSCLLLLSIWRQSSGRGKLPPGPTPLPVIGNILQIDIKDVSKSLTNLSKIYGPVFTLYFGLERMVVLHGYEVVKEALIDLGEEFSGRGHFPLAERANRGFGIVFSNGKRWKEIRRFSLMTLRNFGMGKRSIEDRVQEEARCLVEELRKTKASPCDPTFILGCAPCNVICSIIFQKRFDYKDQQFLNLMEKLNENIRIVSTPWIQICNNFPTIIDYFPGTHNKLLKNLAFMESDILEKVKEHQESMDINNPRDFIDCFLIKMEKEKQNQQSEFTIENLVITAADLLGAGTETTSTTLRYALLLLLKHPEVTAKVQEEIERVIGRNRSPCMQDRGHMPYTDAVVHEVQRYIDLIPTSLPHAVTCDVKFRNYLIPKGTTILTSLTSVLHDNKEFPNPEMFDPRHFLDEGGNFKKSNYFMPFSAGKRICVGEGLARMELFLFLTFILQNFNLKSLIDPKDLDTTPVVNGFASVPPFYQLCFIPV
CYP2C9 act – activators of human CYP2C9; P11712; recombinant CYP2C9, luciferin-H conversion, luminescence; active compounds read high; factor 1 = untreated enzyme, 0 = blocked; activation factor at 5 µM; 96,000 compounds, 1.4% hits; AID 1024;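 active = activation factor of 2 or more for CYP2C9 at a 5 µM dose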;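 note: 0 = sulfaphenazole-blocked wells and 1 = vehicle-only wells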
CYP2C9 inh – inhibitors of human CYP2C9. 96,000 compounds, 20% hits. P11712. CYP2C9 Supersomes, luciferin-H conversion, luminescence. AID 777. inhibition, % at 5 µM;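 active = blocking of liver enzyme CYP2C9 beyond about 50% at 5 µM, limit read from the data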
PostGolgi yeast – growth inhibition of a yeast mutant, post-Golgi transport screen | post-Golgi transport phenotypic cell assay | inhibition, % at 10 µM | 98,000 compounds, 0.9% hits | AID 739;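 note: yeast cells grown in 1536-well plates; yeast grown about 18 h at 30C before absorbance read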
PostGolgi ctrl – inhibits growth of the yeast control strain. efflux-deficient yeast background strain, growth absorbance A615, 16 h. inhibition, % at 10 µM. 98,000 compounds, 5% hits. AID 738
CYP2C19 act – activators of human cytochrome P450 2C19 | 96,000 tested, under 10 active | activation factor at 5 µM | P33261 | recombinant CYP2C19, luciferin-H EGE luminescence; active compounds read high; 0 = fully inhibited enzyme, 1 = untreated enzyme;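 active = activation factor of at least 2 at 5 µM in the primary screen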;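 note: 0 = wells with 2.5 mM tranylcypromine and 1 = vehicle-only wells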
Starred values were filed as active, the others as inactive. Cut-off read from the data, not from the text of the source, unless noted: active = inhibition above about 30%; inactive = the rest.

Cc1ccccc1N(Cc1nnc2n1CCCCC2)C(=O)Nc1ccccc1 was read as CYP2C19 inhib -1, CYP2C9 act 1.2, CYP2C9 inh -17, PostGolgi yeast 1, PostGolgi ctrl 8 and CYP2C19 act 1.
Screening O=C(CCc1nc(-c2ccccc2F)no1)NC1CCN(Cc2ccccc2)CC1 returned CYP2C19 inhib -10, CYP2C9 act 0.7, CYP2C9 inh 35, PostGolgi yeast 2, PostGolgi ctrl -4 and CYP2C19 act 1.1.
CCc1c(C)nc2ncnn2c1NCc1cccs1 was read as CYP2C19 inhib 8, CYP2C9 act 0.9, CYP2C9 inh 11, PostGolgi yeast 6, PostGolgi ctrl -4 and CYP2C19 act 0.9.
`COC(=O)c1[nH]c2ccc(Cl)cc2c1NC(=O)Oc1ccccc1` gave CYP2C19 inhib -2, CYP2C9 act 1, CYP2C9 inh 0, PostGolgi yeast 3, PostGolgi ctrl -4 and CYP2C19 act 1.
Screening COc1ccc(-c2cc(C(=O)O)c3ccccc3n2)c(OC)c1 returned CYP2C19 inhib 5, CYP2C9 act 0.4, CYP2C9 inh 62*, PostGolgi yeast -8, PostGolgi ctrl -3 and CYP2C19 act 1.
For COc1ccc(Cl)cc1NC(=O)CSc1nc(N2CCCCC2)nc(N2CCCCC2)n1 the results were CYP2C19 inhib 20, CYP2C9 act 0.2, CYP2C9 inh 84*, PostGolgi yeast 8, PostGolgi ctrl -7 and CYP2C19 act 0.8.
CCNC(=O)c1nc[nH]c1C(=O)NCC was read as CYP2C19 inhib 15, CYP2C9 act 0.9, CYP2C9 inh 8, PostGolgi yeast 1, PostGolgi ctrl 3 and CYP2C19 act 0.8.
Screening Cc1onc(-c2ccccc2Cl)c1C(=O)N(Cc1nc(-c2ccccc2)no1)C1CCCCC1 returned CYP2C19 inhib 95*, CYP2C9 act 0.1, CYP2C9 inh 86*, PostGolgi yeast -2, PostGolgi ctrl 8 and CYP2C19 act 0.
`Cc1ccc2c(c1)N(CC(=O)N1CCCc3ccccc31)C(=O)CO2` gave CYP2C19 inhib 34, CYP2C9 act 0.9, CYP2C9 inh 10, PostGolgi yeast 5, PostGolgi ctrl 9 and CYP2C19 act 0.7.
For CN(c1ccccc1C(=O)N1CCN(c2cccc(Cl)c2)CC1)S(C)(=O)=O the results were CYP2C19 inhib 22, CYP2C9 act 0.6, CYP2C9 inh 39, PostGolgi yeast -5, PostGolgi ctrl 13 and CYP2C19 act 0.8.
For Cc1cccc2cc3c(NC(=O)CC(C)C)nn(C)c3nc12 the results were CYP2C19 inhib -1, CYP2C9 act 1.2, CYP2C9 inh -19, PostGolgi yeast -7, PostGolgi ctrl -2 and CYP2C19 act 1.
Cc1cc(NC(=O)COC(=O)C2CCCN2C(=O)c2cccs2)no1 (stereo unspecified) was read as CYP2C19 inhib -12, CYP2C9 act 1, CYP2C9 inh 1, PostGolgi yeast -7, PostGolgi ctrl -5 and CYP2C19 act 1.1.
For CNC(=O)C1CCC(=O)N1Cc1ccccc1Cl (stereo unspecified) the results were CYP2C19 inhib -1, CYP2C9 act 1.1, CYP2C9 inh -6, PostGolgi yeast -4, PostGolgi ctrl -8 and CYP2C19 act 1.
For CCCOc1ccc(CC(=O)NCC2(c3ccccc3)CCOCC2)cc1OC the results were CYP2C19 inhib 28, CYP2C9 act 0.7, CYP2C9 inh 32, PostGolgi yeast 2, PostGolgi ctrl -2 and CYP2C19 act 0.7.
`COCCSc1ccccc1C(=O)Nc1ccncc1` gave CYP2C19 inhib 92*, CYP2C9 act 0.2, CYP2C9 inh 84*, PostGolgi yeast -4, PostGolgi ctrl 14 and CYP2C19 act 0.1.
Cc1ccc2cc(C)c(SCC#N)nc2c1 was read as CYP2C19 inhib 22, CYP2C9 act 1.2, CYP2C9 inh -17, PostGolgi yeast 31*, PostGolgi ctrl 16 and CYP2C19 act 0.8.
O=S(=O)(NC1CCCC1)c1ccc(S(=O)(=O)N2CCCN(Cc3ccccc3)C2)cc1 was read as CYP2C19 inhib 98*, CYP2C9 act 0.1, CYP2C9 inh 95*, PostGolgi yeast 2, PostGolgi ctrl 22 and CYP2C19 act 0.
CCOc1ccccc1N1CCN(C(=O)C(Sc2ccccc2)c2ccccc2)CC1 (stereo unspecified) was read as CYP2C19 inhib 51*, CYP2C9 act 0.6, CYP2C9 inh 42, PostGolgi yeast -8, PostGolgi ctrl 14 and CYP2C19 act 0.5.

Screening data as filed in PubChem.
